EPAC2 ag – activates human EPAC2 exchange factor. 360,000 compounds, 0.079% hits. Potency, µM (highest dose often 154 µM), for the others: at the top dose activation, usual class: activators. EPAC2 activation, biochemical qHTS; response scale: 100% = 6.5 mM cAMP response; note: nearly all actives have a fitted effect of over 50% in size
Target sequence (Q8WZA2 whole entry, looked up): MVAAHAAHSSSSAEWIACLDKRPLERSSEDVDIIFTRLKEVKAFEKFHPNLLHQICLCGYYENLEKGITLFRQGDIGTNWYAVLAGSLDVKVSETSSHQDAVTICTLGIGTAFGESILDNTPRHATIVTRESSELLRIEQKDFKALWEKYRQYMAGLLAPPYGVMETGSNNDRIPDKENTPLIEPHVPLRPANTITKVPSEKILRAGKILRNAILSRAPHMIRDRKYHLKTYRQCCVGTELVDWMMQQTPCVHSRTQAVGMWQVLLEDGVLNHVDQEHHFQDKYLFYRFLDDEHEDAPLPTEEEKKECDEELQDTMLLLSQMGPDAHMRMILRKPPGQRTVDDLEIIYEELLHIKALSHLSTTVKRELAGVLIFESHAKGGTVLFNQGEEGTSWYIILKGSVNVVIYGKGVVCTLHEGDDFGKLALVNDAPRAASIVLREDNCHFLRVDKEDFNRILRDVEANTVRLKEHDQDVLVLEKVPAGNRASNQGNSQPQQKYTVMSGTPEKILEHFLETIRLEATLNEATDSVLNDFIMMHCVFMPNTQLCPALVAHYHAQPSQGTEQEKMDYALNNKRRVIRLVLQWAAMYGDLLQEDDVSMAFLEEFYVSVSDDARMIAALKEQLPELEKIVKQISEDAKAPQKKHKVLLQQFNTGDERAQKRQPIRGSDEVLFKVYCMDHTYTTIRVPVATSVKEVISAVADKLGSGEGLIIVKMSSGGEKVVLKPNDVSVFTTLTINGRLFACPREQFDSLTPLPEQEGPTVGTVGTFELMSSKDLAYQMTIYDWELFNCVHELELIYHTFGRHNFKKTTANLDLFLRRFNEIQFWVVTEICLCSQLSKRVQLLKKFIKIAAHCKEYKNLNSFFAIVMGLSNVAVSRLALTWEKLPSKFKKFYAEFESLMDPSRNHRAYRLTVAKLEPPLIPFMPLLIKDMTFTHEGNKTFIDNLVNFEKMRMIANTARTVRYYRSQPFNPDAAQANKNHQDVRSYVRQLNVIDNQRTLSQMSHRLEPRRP
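Readout is BODIPY fluorescence (480 nm excitation, 540 nm emission), which falls as labeled GDP is exchanged off Rap1B. EPAC2 at 100 nM acted on 250 nM RAP1B-BODIPY-GDP with 50 uM GDP present.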
EPAC2 antag – blocks human EPAC2 exchange factor; 360,000 compounds, 0.18% hits; Q8WZA2; Potency, µM (titrated, usually from 114 µM), for inactives: at the top dose activity, negative = inhibition, actives largely listed as inhibitors; EPAC2 GEF exchange of Rap1B-BODIPY-GDP, fluorescence; note: % is set by controls: 0 for no effect and ±100 for the full control effect; nearly all actives have a fitted effect of over 45% in size
EPAC1 ag – agonists of human EPAC1; O95398; EPAC1 agonist qHTS, biochemical assay; response scale: 100% = response to 6.5 mM cAMP; Potency, µM (series often up to 154 µM), for inactives: at the top dose activation, most hits filed as activators; 360,000 compounds, 0.073% hits; AID 720707; note: nearly all actives have a fitted effect of over 60% in size
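Nucleotide exchange by EPAC1 (100 nM) on Rap1B–BODIPY-GDP (250 nM) in the presence of 50 uM GDP is tracked fluorescently at 480/540 nm over 30 min. Signals are normalized to a 6.5 mM cAMP control.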
EPAC1 antagonist – antagonists of human EPAC1; 360,000 compounds, 0.14% hits; EPAC1 GEF assay, Rap1b-BODIPY-GDP exchange fluorescence; O95398; AID 720709; Potency, µM (doses to about 115 µM), without a hit: top-dose activity change, negative = inhibition, most hits filed as inhibitors;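 note: plate controls were vehicle for no effect and positive control for full effect; nearly all actives have a fitted effect of over 50% in size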
Active calls of the source: *. Only some compounds are listed: those with a hit (about 0.39% of all), similar ones and a draw of the others. Calls come from the whole dose curve; as a rule, active = well fitted curve in the direction sought with a large enough effect; inconclusive = small, poorly fitted or top-dose-only effect, or another doubt; inactive = no such curve, though single readings can be large; an effect the other way counts as inactive or inconclusive. Potency is the fitted concentration of half-maximal effect.

What do the screens show for `CCOC(=O)c1c(NC(=O)/C=C/c2ccc3c(c2)OCO3)sc(C)c1CC`?
EPAC2 ag: 6.3µM*; EPAC2 antag: 11%; EPAC1 ag: -13%; EPAC1 antagonist: -1%

Results for CCOc1ccccc1C(=O)NC(C(=O)OCn1nnc2ccccc2c1=O)C(C)C (centres undefined) ?
EPAC2 ag: 6%; EPAC2 antag: -2%; EPAC1 ag: 3%; EPAC1 antagonist: 14%

Results for C[C@@H](NC(=O)C1(c2ccccc2)CCN(C(=O)OC(C)(C)C)CC1)C(=O)N[C@@H](C(=O)O)c1ccccc1 ?
EPAC2 ag: -6%; EPAC2 antag: inconclusive; EPAC1 ag: -23%; EPAC1 antagonist: 56µM*

Results for CCOC(=O)[C@]12CCCC=C1N(Cc1ccc3c(c1)OCO3)C(=O)[C@H](CC(=O)NCC13CC4CC(CC(C4)C1)C3)C2 ?
EPAC2 ag: 10%; EPAC2 antag: 4%; EPAC1 ag: -4%; EPAC1 antagonist: -12%

Results for Cc1cccc(C)c1NC(=O)C(c1ccc(C#N)cc1)n1c(=O)c(-c2ccccc2)nc2ccccc21 (centres undefined) ?
EPAC2 ag: 27%; EPAC2 antag: 25%; EPAC1 ag: 7%; EPAC1 antagonist: -22%

Results for CCOc1cc(/C=C(\C#N)C(=O)Nc2cccc(C(=O)O)c2)cc(Br)c1OC(=O)c1ccc(OC)cc1 ?
EPAC2 ag: -2%; EPAC2 antag: 50µM*; EPAC1 ag: 9%; EPAC1 antagonist: inconclusive

How did COc1ccc(C(O)c2nc(-c3ccc(OC)c(OC)c3)cs2)cc1 (centres undefined) do in these assays?
EPAC2 ag: -5%; EPAC2 antag: -16%; EPAC1 ag: -11%; EPAC1 antagonist: -9%

Results for CN=Cc1nc(-c2ccccc2)oc1O ?
EPAC2 ag: 5%; EPAC2 antag: 3%; EPAC1 ag: 16%; EPAC1 antagonist: -1%

Results for CC1(C(=O)Nc2nccs2)CCN1C(=O)CC(c1ccccc1)c1ccccc1 (centres undefined) ?
EPAC2 ag: 10%; EPAC2 antag: -19%; EPAC1 ag: -4%; EPAC1 antagonist: 5%

What do the screens show for `Nc1ncc(-c2ccc(-c3ccccc3)cc2F)cc1-c1ccccc1F`?
EPAC2 ag: 9%; EPAC2 antag: -3%; EPAC1 ag: 2%; EPAC1 antagonist: -20%

Results for CC1(C)N=C(N)N=C(N)N1c1ccc(CCCCc2ccccc2)cc1 ?
EPAC2 ag: 3%; EPAC2 antag: -7%; EPAC1 ag: -2%; EPAC1 antagonist: 11%

Results for O=c1[nH]c(Nc2ccccc2)cc2cc(Br)ccc12 ?
EPAC2 ag: 6%; EPAC2 antag: -10%; EPAC1 ag: -5%; EPAC1 antagonist: inconclusive

What do the screens show for `CC(=O)N1CCc2c(sc(NC(=O)CS(=O)(=O)c3ccc(F)cc3)c2C(N)=O)C1`?
EPAC2 ag: 3%; EPAC2 antag: 5%; EPAC1 ag: 126µM*; EPAC1 antagonist: 1%

What do the screens show for `O=C(Nc1cccs1)Nc1ccccc1Cl`?
EPAC2 ag: 6%; EPAC2 antag: 22µM*; EPAC1 ag: -4%; EPAC1 antagonist: -21%

Results for CC(=O)Nc1ccc(Nc2c3c4c(cccc4n(C)c2=O)C(=O)c2ccccc2-3)cc1 ?
EPAC2 ag: 112µM*; EPAC2 antag: 11%; EPAC1 ag: inconclusive; EPAC1 antagonist: 35%

What do the screens show for `Cc1cc(Br)cn2c(Cc3cccc(F)c3)c(-c3ccccc3)nc12`?
EPAC2 ag: 2%; EPAC2 antag: -14%; EPAC1 ag: -8%; EPAC1 antagonist: 1%

How did CCC(=O)N1CCc2cc(OC)c(OC)cc2C1COc1ccc(F)cc1 (centres undefined) do in these assays?
EPAC2 ag: 11%; EPAC2 antag: 14µM*; EPAC1 ag: 6%; EPAC1 antagonist: 8%

What do the screens show for `O=C(C[C@H]1C[C@@H]2c3cc(NC(=O)Nc4ccccc4F)ccc3O[C@@H]2[C@H](CO)O1)NCc1ccccn1`?
EPAC2 ag: 5%; EPAC2 antag: 9%; EPAC1 ag: -11%; EPAC1 antagonist: 2%

Results for COc1cc(C(=O)Nc2ccccc2-c2nnn(CC(N)=O)n2)cc(OC)c1OC ?
EPAC2 ag: -3%; EPAC2 antag: 0%; EPAC1 ag: -2%; EPAC1 antagonist: 6%

What do the screens show for `COc1cccc(CN2C(=O)C(C)Oc3ccccc32)c1` (centres undefined)?
EPAC2 ag: 1%; EPAC2 antag: -16%; EPAC1 ag: 12%; EPAC1 antagonist: -8%

What do the screens show for `COc1ccc(-c2csc3ncn(-c4ccc(C)cc4)c(=O)c23)cc1OC`?
EPAC2 ag: 6%; EPAC2 antag: 45µM*; EPAC1 ag: 0%; EPAC1 antagonist: -27%

How did COc1ccc(/C(O)=C/C(=O)C(=O)NNC(=O)C(O)(c2ccccc2)c2ccccc2)cc1 do in these assays?
EPAC2 ag: 3%; EPAC2 antag: 1%; EPAC1 ag: 7%; EPAC1 antagonist: 40µM*

What do the screens show for `O=C1/C(=C/c2cccc(F)c2)SC(=S)N1NS(=O)(=O)c1ccccc1`?
EPAC2 ag: -5%; EPAC2 antag: 18µM*; EPAC1 ag: -13%; EPAC1 antagonist: 40µM*

How did COc1cc2ccccc2cc1C(=O)N1CC(C)CC(C)C1 (centres undefined) do in these assays?
EPAC2 ag: 9%; EPAC2 antag: 28µM*; EPAC1 ag: -3%; EPAC1 antagonist: -4%

What do the screens show for `NC(c1csc(NC(=O)Nc2ccc(OC(F)(F)F)cc2)n1)C1CCCCC1` (centres undefined)?
EPAC2 ag: -7%; EPAC2 antag: 17%; EPAC1 ag: -30%; EPAC1 antagonist: -11%

What do the screens show for `O=C(N/N=C/c1ccc(OC(=O)c2ccccc2Cl)cc1)c1ccccn1`?
EPAC2 ag: 1%; EPAC2 antag: 9%; EPAC1 ag: -20%; EPAC1 antagonist: -1%

Results for CC(=O)N1C=CN(C(C)=O)C(c2cn(C)c3ccccc23)C1c1cn(C)c2ccccc12 (centres undefined) ?
EPAC2 ag: 9%; EPAC2 antag: 56µM*; EPAC1 ag: 18%; EPAC1 antagonist: -7%

Results for O=C(O)C(c1ccccc1)N1C(=O)/C(=C/c2cccs2)SC1=S (centres undefined) ?
EPAC2 ag: -11%; EPAC2 antag: 56µM*; EPAC1 ag: -2%; EPAC1 antagonist: -18%

What do the screens show for `COc1ccccc1CNC(=O)C1(C)CCN1C(=O)C1(c2ccccc2)CC1` (centres undefined)?
EPAC2 ag: 5%; EPAC2 antag: 0%; EPAC1 ag: -5%; EPAC1 antagonist: -27%

How did O=S(=O)(O)c1cc(O)ccc1O do in these assays?
EPAC2 ag: -3%; EPAC2 antag: -7%; EPAC1 ag: -31%; EPAC1 antagonist: 3%

What do the screens show for `Cc1cccc(C)c1-n1nnnc1C(c1ccccc1OC(F)(F)F)N1CCN(C/C=C/c2ccccc2)CC1` (centres undefined)?
EPAC2 ag: 1%; EPAC2 antag: -2%; EPAC1 ag: -16%; EPAC1 antagonist: -8%

Results for COc1ccccc1C(=O)Oc1ccc2c(c1)O/C(=C\c1ccncc1)C2=O ?
EPAC2 ag: 7%; EPAC2 antag: 6%; EPAC1 ag: 100µM*; EPAC1 antagonist: 24%

How did COc1ccccc1NC(=O)COC(=O)c1ccc([N+](=O)[O-])s1 do in these assays?
EPAC2 ag: 5%; EPAC2 antag: inconclusive; EPAC1 ag: 8%; EPAC1 antagonist: 11µM*
